Test results reported in PubChem BioAssay (NCI).
Compounds without any hit were thinned out: in the full panel of roughly 83,000, 20% have a hit.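 Compound tested at a single concentration for 48 hours in 96-well plates; a percent growth value below 10 was scored as active.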 Calls of active or inactive are those of the source.

These compounds were tested on A549/ATCC NSCLC (assay: NCI-60 one-dose screen, 48 h (100 = growth as untreated, 0 = no growth, -100 = all killed)). Conditions: 10 µM unless noted.
For `COc1ccc(OC)c(N(CCN2C(=O)c3ccccc3C2=O)C(=O)CCl)c1`, the growth was 76% (inactive).
With `O=C(NC1CCN(Cc2ccccc2)CC1)c1cc(C(=O)NC2CCN(Cc3ccccc3)CC2)cc(C(=O)NC2CCN(Cc3ccccc3)CC2)c1` the growth was 39.8% (inactive).
In the case of `CCOC(=O)c1c(Cl)c2c(n1Cc1ccccc1)-c1oncc1CCC2`, the growth is reported as 43% (inactive).
For `O=C(/C=C/c1ccccn1)c1ccc(OCc2nnc(-c3ccc(Cl)cc3)o2)cc1`, the growth was 34.1% (inactive).
With `CSc1nc2c(c(=O)n1C)N=C1c3ccccc3C(=O)C1C(c1ccccc1)N2` (centres undefined) the growth was 81.6% (inactive).
In the case of `CC/C=C\C[C@H](O)C/C=C1/C(=O)C=C[C@@H]1C/C=C\CCCC(=O)OCCS(=O)(=O)c1ccccc1`, the growth is reported as 78.1% (inactive).
In the case of `Cc1cc(Nc2ccc(OCc3ccccc3)cc2)nc2cc(O)ccc12`, the growth is reported as 66.6% (inactive).
`CSc1nc2c(c(=O)[nH]1)N=C1c3ccccc3C(=O)C1C(c1ccc(F)cc1)N2` (centres undefined) was tested, and the growth was 56.3% (inactive).
`CCOc1ccccc1CN1CCc2nc3cc(C(C)(C)C)[nH]n3c(=O)c2C1` was tested, and the growth was 112% (inactive).
With `O=C(NC(=S)Nc1cccc(NC(=S)NC(=O)c2ccccc2)c1)c1ccccc1` the growth was 57.6% (inactive).
For `CCOC(=O)c1c2c(n3cccc(Cl)c13)C(=O)c1ncccc1C2=O`, the growth was 38.4% (inactive).
For `O=C(NN1C(=O)CSC1c1ccc(Cl)cc1)c1[nH]c2ccc(F)cc2c1-c1ccccc1` (centres undefined), the growth was 26.9% (inactive).
`COc1ccc(-n2c(C(O)c3ccccc3)nn(CN3CCOCC3)c2=S)cc1` (centres undefined) was tested, and the growth was 103% (inactive).
In the case of `CCCC(=O)CC(C)=O.CCCC(=O)CC(C)=O.[Cu]`, the growth is reported as 79.4% (inactive).
